Screening data deposited in PubChem by National Center for Advancing Translational Sciences (NCATS).
KB-3-1 cytotox: kills parental KB-3-1 adenocarcinoma cells; AID 1347075; Potency, µM (top dose mostly 46.1 µM), hits mostly cytotoxic; KB-3-1 viability, CellTiter-Glo ATP luminescence, 72 h; 1.4% of 400,000 active; further: nearly all actives have a fitted effect of over 60% in size
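Cytotoxicity in the drug-sensitive parental line KB-3-1 was scored as loss of CellTiter-Glo luminescence following 72 h incubation with compound. Values come from curve fitting of normalized concentration-response data.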
MCF10A rereplic: DNA re-replication induction in MCF 10a cells | 2.9% of 350,000 active | MCF 10A DNA re-replication, Hoechst nuclear intensity, 48 h | Potency, µM (top dose mostly 46.1 µM), usual class: activators; further: nearly all actives have a fitted effect of over 50% in size
HT1080 IDH1KD tx: HT-1080 IDH1 knockdown cell toxicity (counter line) | AID 686971 | Potency, µM (highest dose often 46.1 µM), actives largely listed as cytotoxic | 2% of 360,000 active | HT-1080 IDH1 knockdown viability, ATP luminescence, 48 h
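In this qHTS, HT-1080 cells depleted of IDH1 are exposed for 48 h at 37 °C to compound titrations. Toxicity is scored from CellTiter-Glo luminescence, with DMSO as full viability and medium alone as none.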
SW480 rereplic: induces DNA re-replication in SW480 colon adenocarcinoma cells; Potency, µM (series often up to 46.1 µM), most hits filed as activators; SW480 DNA re-replication, Hoechst DNA content imaging, 48 h; 1.8% of 340,000 active; AID 624297; further: nearly all actives have a fitted effect of over 55% in size
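250 cells/well; 23 nL cpd via pin tool; 48 hr, 37 C, 5% CO2; Hoechst 40 min; imager read of total nuclear intensity, ex 405/em 500-530 nm.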
HT1080NT lethal: kills 2HG-producing HT-1080-NT fibrosarcoma cells; HT-1080-NT fibrosarcoma viability, CellTiter-Glo ATP luminescence, 48 h; Potency, µM (top dose mostly 46.1 µM), most hits filed as cytotoxic; 1.6% of 360,000 active;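 further: NT is the 2HG producing partner of a matched IDH1 knockdown line; nearly all actives have a fitted effect of over 55% in size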
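HT-1080-NT fibrosarcoma cells (2HG-overproducing), 750 cells/well in RPMI with 5% FBS, dosed after 2 h and incubated 48 h at 37C. CellTiter-Glo luminescence normalized to DMSO and no-cell wells; concentration-response curves fitted and classed.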
KB-V1 MDR tox: KB-V1 MDR subline cytotoxicity | KB-V1 MDR cells viability, CellTiter-Glo, 72 h | Potency, µM (doses to about 46.1 µM), usual class: cytotoxic | 3.4% of 400,000 active; further: nearly all actives have a fitted effect of over 60% in size
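qHTS viability screen in drug-selected KB-V1 MDR cells: 72 h compound treatment at 37 degrees C, ATP luminescence end point.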
A number is an active result; i = inactive; ? = inconclusive; nt = not tested or not shown; ! = not confirmed by another sample; [ ] = another dose, or the depositor's remark. Rows were chosen to be rich in hits. Some 7.9% of all compounds tested hit in one or more screens of this group. The call rests on the fitted dose curve; in most records, active means well fitted curve in the direction sought with a large enough effect; inconclusive means small, poorly fitted or top-dose-only effect, or another doubt; inactive means no such curve, though single readings can be large; an effect the other way counts as inactive or inconclusive.

SMILES	KB-3-1 cytotox	MCF10A rereplic	HT1080 IDH1KD tx	SW480 rereplic	HT1080NT lethal	KB-V1 MDR tox
CCOC(=O)C1CCCN(C(=O)C2CCN(c3nnc(C)c4c(C)n(-c5ccccc5)nc34)CC2)C1 (stereo not given)	i	nt	nt	nt	nt	i
O=c1c2c3nc4ccccc4nc3n(-c3ccc4c(c3)OCCO4)c2ncn1C1CCCC1	?	7.08µM	i	13µM	i	?
Clc1ccc(CN2CCC(c3nc4ccc(Cl)cc4[nH]3)CC2)cc1	?	?	i	?	i	20.6µM
CCC(C)OC(=O)/C(C#N)=C\c1ccc(-c2ccccc2Cl)o1 (stereo not given)	i	nt	nt	nt	nt	i
COc1ccc(CNc2ccccc2C(=O)NCc2ccccc2)cc1COc1ccc(NC(C)=O)cc1	nt	nt	i	nt	i	nt
O=c1c2cc(NC(=S)N3CCCCC3)ccc2nc2n1CCCCC2	i	i	i	i	i	i
COc1ccc(-n2c(Cc3cccn3C)nnc2SCC(=O)NCCc2ccccc2)cc1	i	i	i	i	i	9.2µM
COc1cccc2c1Oc1ncccc1N(C(=O)CCC(=O)NC(C)C)C2	i	nt	nt	nt	nt	i
O=S(=O)(c1cccs1)N1CCN(Cc2nc3ccccc3s2)CC1	i	i	i	i	i	23µM
CCOC(=O)c1ccc(Cl)c(NC(=O)c2ccc(-c3ccccc3)cc2)c1	?	3.66µM	i	i	i	i
Cc1cc(C)cc(N(CC(=O)NCC2CCCO2)C(=O)CN2C(=O)COc3ccccc32)c1 (stereo not given)	i	i	i	i	i	13µM
Cc1nc2c(-c3ccccc3)c[nH]n2c(=O)c1Cc1ccccc1	12µM	?	i	i	i	?
O=C(Nc1nnc(Cc2ccccc2)s1)c1ccccc1	i	?	i	i[1.84 µM]	i	i
Cc1ccc2c(CN(C)Cc3ccc(OC(F)F)cc3)cc(=O)oc2c1C	?	i	i	i	i	16µM
COc1cc(Cl)ccc1OCc1cc(C(=O)N2C[C@H]3CC[C@H]2C3)no1	i	i	i	i	i	i
Oc1cccc2ccc[n+](CC(O)CBr)c12 (stereo not given)	i	nt	nt	nt	nt	i
COc1ccc(-c2cc(C(=O)N3CCN(c4cccc(C)c4C)CC3)c3ccccc3n2)cc1OC	i	?	i	?	i	i
COCCn1c(=S)[nH]c2cc(C(=O)N3CCN(c4ccccc4OC)CC3)ccc2c1=O	i	i	i	i	i	15µM
O=C(CN1C(=O)c2cccc3cccc(c23)C1=O)NCCCO	i	i	i	i	i	i
O=c1[nH]c2cc3c(cc2cc1C(c1nnnn1Cc1ccccc1)N1CCCCCC1)OCCO3 (stereo not given)	?	?	i	21µM	i	?
Cc1ccc(S(=O)(=O)Cc2ccc(C(=O)NCc3ccc4c(c3)OCO4)o2)cc1	i	i	i	i	i	9.2µM
O=C(Nc1ccc(N2CCN(C(=O)c3ccccc3)CC2)cc1)c1cccnc1	i	i	i	i	i	?
COC(=O)c1ccc(C(=O)NC(=S)Nc2nc3c(s2)CC(C)CC3)cc1 (stereo not given)	16.4µM	i	i	i	i	?
CSc1ccc(CN(C)CC(=O)NC(=O)NCCC2=CCCCC2)cc1	i	i	i	i	i	21µM
Nc1ncc(-c2nnnn2-c2ccc(Cl)cc2)c(-c2ccc(Cl)cc2)n1	5.2µM	?	7.3µM	2.9µM	6.5µM	6.5µM
SMILES	KB-3-1 cytotox	MCF10A rereplic	HT1080 IDH1KD tx	SW480 rereplic	HT1080NT lethal	KB-V1 MDR tox
c1ccc(-c2cc3c(N4CCN(c5ncccn5)CC4)ncnc3s2)cc1	i	?	i	i	i	?
Cc1cccc(Cn2c(Cc3ccccc3)nc3ccccc32)c1	i	i	i	i	i	21µM!
CC(C)OCCCN(C)C1CCN(S(=O)(=O)c2ccc(-c3cc(C(F)(F)F)no3)s2)CC1	16µM	i	i	15µM	i	9.2µM
CCOC(=O)c1c(C)[nH]c(C)c1S(=O)(=O)N1CCC(C(=O)NCc2ccc(N(C)C)cc2)CC1	i	nt	nt	nt	nt	i
CC(C)c1ccc(/C=c2\sc3n(c2=O)C(N)=C(C#N)C(c2ccc(C(C)C)cc2)C=3C(N)=O)cc1 (stereo not given)	?	1.3µM	i	?	i	i
Cc1ccccc1N1CC(c2nnc(NC(=O)c3ccco3)s2)CC1=O (stereo not given)	i	nt	nt	nt	nt	i
CCCC[n+]1c(C)ccc2ccccc21	?	nt	nt	nt	nt	i
c1ccc(CN2CCC3(CC2)Nc2ccccc2CO3)cc1	i	i	i	i	?	i
CCOC(=O)c1cc(CC)sc1NC(=O)c1cc([N+](=O)[O-])ccc1N1CCOCC1	1µM	?	?	2.3µM	?	i
C/C(CC(=O)Nc1ccc(C)c(Cl)c1)=N\NC(=O)c1ccco1	i	18µM	i	i	i	?
N#Cc1c2ccc(OCC(N)=O)cc2n2ccccc12	?	i	i	i	?	i
Cc1cc(C(C)(C)C)cc(C)c1C[n+]1ccc2ccccc2c1	1.64µM	?	?	i	?	i
COC(=O)[C@@]12C[C@@H](CC(=O)N3CCOCC3)C(=O)N(Cc3cccc4ccccc34)C1=CCC(C)(C)C2	i	nt	i	nt	i	?
COc1ccccc1OCCCCN1CCN(c2ccccc2OC)CC1	i	i	i	i	i	i
O=C(NCC(c1ccco1)S(=O)(=O)c1cccs1)c1ccccc1F (stereo not given)	i	nt	nt	nt	nt	i
COc1cc(C2C(C#N)=C(N)Oc3cc(N(C)C)ccc32)cc2c1OCO2 (stereo not given)	0.82µM	?	?	i	0.199µM	0.0164µM
COc1ccc(COC(=O)c2ccc(S(=O)(=O)N3CCC(C)CC3)cc2)cc1	?	16µM	i	i	i	i
CC1(C)CCCN(C(=O)N2c3ccccc3Sc3ccccc32)C1	i	13µM	?	i	i	i
COc1ccc(C2C(C#N)=C(N)Oc3cc(O)ccc32)cc1 (stereo not given)	i	i	i	i[1.84 µM]	i	i
Oc1ccc2ccccc2c1/C=N/Nc1nnc(-c2ncc[nH]2)c2ccccc12	?	?	5.2µM	0.65µM	5.8µM	?
CCCC#Cc1cnc2c(c1)C(=O)N([C@H](C)CO)C[C@H](C)[C@@H](CN(C)C(=O)CCN1CCCCC1)O2	i	nt	i	nt	i	i
O=C(NNC(=O)c1ccccc1Br)c1ccc(SCC2CCCO2)c([N+](=O)[O-])c1 (stereo not given)	i	?	i	i	i	23µM
Cc1cc(C)c(NC(=O)CSc2nnc(CN3CCOCC3)n2C)c(C)c1	i	i	i	29µM	i	i
CCOC(=O)/C(=C\c1ccccc1)C(=O)CCN1CCOCC1	i	21µM	i	i	i	?
CCN(CC)S(=O)(=O)c1cccc(C(=O)OCC(=O)C23CC4CC(CC(C4)C2)C3)c1	?	i	i	i	i	14.6µM
CCOC(=O)c1[nH]c2ccc(OC)cc2c1NC(=S)N1CCN(c2ccc(F)cc2)CC1	i	i	i	i	i	i
Cc1cc(-c2nnc(-c3cc4ccccc4oc3=O)o2)c(C)n1-c1ccccc1	?	5.8µM	i	?	i	?
